From PubChem
Only some compounds are listed: those with a hit (about 3.2% of all), similar ones and a draw of the others.
PrPC surface inh – inhibitors of human cell surface prion protein PrPC, primary screen, cell-based, TR-FRET | inhibition, % at 13.8 µM | TR-FRET read-out | 370,000 compounds, 0.43% hits | Major prion protein (Homo sapiens), P04156 | AID 720596, 2013; in the data active = inhibition above about 24%
GDH-TPI inh – GDH-TPI coupling enzyme inhibitors, primary screen, artefact control for M. tuberculosis FBA inhibitor project, biochemical, absorbance, full deck; GDH-TPI coupled enzyme counterscreen, NADH absorbance; 360,000 compounds, 1.2% hits; AID 588335, 2011; inhibition, % at 4.8 µM; in the data active = inhibition above about 30%
Mtb FBA inh – Mtb FBA enzyme inhibitors, primary screen, biochemical, fluorescence, strain H37Rv. Fructose-bisphosphate aldolase (Mycobacterium tuberculosis (strain ATCC 25618 / H37Rv)), …. purified M. tuberculosis FBA, fluorescence read-out. inhibition, % at 1 µM. 360,000 compounds, 2.3% hits; in the data active = inhibition above about 27%
TcdB inh – TcdB glycohydrolase inhibitors, primary screen, biochemical, single point, plate reader; 350,000 compounds, 0.24% hits; inhibition, % at 9.99 µM; TcdB glycohydrolase enzymatic assay; Toxin B (Clostridioides difficile), P18177; AID 652162, 2013; in the data active = inhibition above about 10%
Y pestis TopoI – Yersinia pestis topoisomerase I inhibitors, primary screen, biochemical, cleavage product accumulation, plate reader, single point; DNA topoisomerase I (Yersinia pestis CO92); Y. pestis Topo-I cleavage product accumulation; activity, % at 10 µM; 360,000 compounds, 0.064% hits; AID 504884, 2011; in the data active = activity above about 50%, passing the limit was not always enough
PrPC confirm – confirmation of inhibitors of cell surface human prion protein, confirmation, cell-based, TR-FRET; shares compounds with PrPC surface inh; inhibition, % at 13.8 µM; cell surface PrPC level; 1,500 compounds, 65% hits; AID 743200, 2013; in the data active = inhibition above about 25%
LD9 tox – cytotoxicity in LD9 cells, cytotoxicity control for cell surface PrPc inhibitor project, cell-based, luminescence, high throughput; shares compounds with PrPC surface inh; luminescence viability; inhibition, % at 13.8 µM; 1,500 compounds, 29% hits; in the data active = inhibition above about 9.5%
A number is an active result; i = inactive; nt = no result shown.

SMILES	PrPC surface inh	GDH-TPI inh	Mtb FBA inh	TcdB inh	Y pestis TopoI	PrPC confirm	LD9 tox
COc1ccccc1-c1ncn(Cc2cccc(-c3ccccc3)c2)c1CC(C)C	27.2	nt	nt	i	nt	i	i
COc1ccc2c(c1)c(/C=N/Nc1nc3ccccc3[nH]1)c(C)n2C	24.8	i	i	i	i	i	26.6
CCCCNc1c(-c2ccc(OC)c(Sc3ccc(OC)cc3)c2)nc2cnccn12	i	i	i	i	i	nt	nt
O=C(O)C[C@H]1CC[C@@H](NC(=O)c2ccccc2F)[C@H](CO)O1	nt	nt	nt	i	nt	nt	nt
CCOC(=O)Nc1nc(-c2ccccc2)c(C(=O)c2ccc(Cl)cc2)s1	25.1	i	i	nt	i	i	9.6
CC1CCCN(C(=O)CSc2cnc3ccccc3n2)C1 (configuration not stated)	38.8	i	i	i	i	71.0	i
COc1cc(NC(=S)NC(C)(C)C)c(OC)cc1Cl	24.6	i	i	i	i	i	i
CCc1ccc(NC(=O)c2nc(S(=O)(=O)Cc3ccccc3)ncc2Cl)cc1	64.3	i	i	i	i	i	95.9
Cn1c(=O)cc(OCCCC(=O)Nc2cc(Br)ccn2)c2ccccc21	31.1	nt	nt	nt	nt	46.5	15.1
O=C(OCC12CC3CC(CC(C3)C1)C2)c1ccc(NCc2cc(O)ccc2O)cc1	25.3	i	i	i	i	26.0	21.7
Cc1c(CC(=O)O)c(=O)oc2c(C)c3occ(-c4ccccc4)c3cc12	28.2	i	i	i	i	i	i
Cc1ccccc1N1C(=O)CC(Sc2nnc(-c3ccccc3)o2)C1=O (configuration not stated)	30.3	i	i	nt	i	i	i
CN(CC(O)COc1ccc(OCC(O)CN(C)C2CCCCC2)cc1)C1CCCCC1 (configuration not stated)	i	i	i	nt	i	nt	nt
O=C(NCCCN1CCOCC1)c1cc(-c2ccc(F)cc2)nc2ccccc12	i	i	i	i	i	nt	nt
CO[C@@H]1CN(C)C(=O)c2cc(NS(C)(=O)=O)ccc2OC[C@H](C)N(C(=O)C2CCC2)C[C@@H]1C	nt	nt	nt	i	nt	nt	nt
CN(c1ccccc1)S(=O)(=O)c1ccc(NC(=O)c2nc(S(C)(=O)=O)ncc2Cl)cc1	41.2	i	i	i	i	93.3	97.8
C[C@H]1CN([C@@H](C)CO)S(=O)(=O)c2ccc(-c3cccnc3)cc2O[C@H]1CN(C)C(=O)CN(C)C	nt	nt	nt	i	nt	nt	nt
O=c1[nH]c(=O)n(Cc2ccco2)c2c1C(C(F)(F)F)(C(F)(F)F)N=C(CCC1CCCCC1)N2	i	i	i	nt	i	nt	nt
FC(F)(F)c1cccc(NC(=S)NC2CCCC2)c1	i	i	i	nt	i	nt	nt
O=C(C[C@@H]1CC[C@H](NC(=O)c2cccc(F)c2)[C@H](CO)O1)NCCN1CCCC1	nt	nt	nt	i	nt	nt	nt
CCOC(=O)CSc1ccc2ccccc2n1	28.4	i	i	i	i	60.8	i
O=c1[nH]c(=O)n(Cc2ccco2)c2c1C(C(F)(F)F)(C(F)(F)F)N=C(CCc1ccccc1)N2	56.5	i	i	nt	i	72.1	i
C/C=C/c1ccc2c(c1)O[C@H](CN(C)C(=O)CC)[C@H](C)CN([C@H](C)CO)S2(=O)=O	nt	nt	nt	i	nt	nt	nt
CC(=O)c1ccc(CCCCCCCCCC(=O)O)s1	76.1	i	i	nt	i	68.3	i
C/C=C/c1ccc([C@@H]2[C@H](CO)N(C(=O)CN(C)C)C23CN(C(=O)C2CCOCC2)C3)cc1	nt	nt	nt	i	nt	nt	nt
SMILES	PrPC surface inh	GDH-TPI inh	Mtb FBA inh	TcdB inh	Y pestis TopoI	PrPC confirm	LD9 tox
CCOCc1c(C(=O)Nc2ccc3nc(N4CCOCC4)sc3c2)oc2ccccc12	33.4	i	i	i	i	i	i
NC(=O)C1CCN(C(=O)c2ccc3nc(-c4ccccc4)c(-c4ccccc4)nc3c2)CC1	47.0	i	65.9	i	i	53.1	i
O=C(O)CCSc1ccc2ccccc2n1	82.3	i	i	i	i	88.7	i
Cc1nc2ccccc2nc1SCC(=O)N1CCC(C)CC1	55.4	i	i	nt	i	50.2	i
Cc1nc(SCCC(=O)O)c2ccccc2n1	102.8	i	i	i	i	118.9	i
CN(C)S(=O)(=O)c1cccc(-c2nn(-c3ccccc3)cc2/C=C(/C#N)C(=O)NCc2ccco2)c1	28.9	i	i	nt	i	i	i
O=C(OCCC12CC3CC(CC(C3)C1)C2)c1ccc(NCc2cc(O)ccc2O)cc1	28.1	i	i	i	i	45.4	72.2
COC(=O)c1ccc2c(c1)C(C)(C)C(/C=C/c1ccc(O)cc1)=[N+]2C	i	i	i	nt	i	nt	nt
CC(C)C#Cc1ccc2c(c1)O[C@@H](CN(C)S(C)(=O)=O)[C@@H](C)CN([C@@H](C)CO)S2(=O)=O	nt	nt	nt	i	nt	nt	nt
O=C(NCCc1cn2ccsc2n1)C1CCCCC1	i	i	i	i	i	nt	nt
COc1ccc(Cc2nnc(NC(=O)C(C)C)s2)cc1	i	i	i	i	i	nt	nt
O=S(=O)(N[C@H]1CC[C@@H](CCn2cc(-c3cccnc3)nn2)O[C@@H]1CO)c1ccc(F)cc1	nt	nt	nt	i	nt	nt	nt
O=C(Nc1ccc2c(c1)OCO2)c1ccc2sc([C@@H]3O[C@H](CO)[C@@H](O)[C@H]3O)nc2c1	25.5	i	i	i	i	i	i
CCOC(=O)c1sc(NC(=O)c2ccc(C)o2)nc1C	i	i	i	nt	i	nt	nt
O=C(Nc1cccc(Cl)c1)Nc1ccc2c(c1)OCO2	31.5	i	i	nt	i	31.2	i
NC(=S)NN=Cc1nccc2c(C(F)(F)C(F)(F)C(F)(F)F)cccc12	28.0	i	i	i	i	29.4	60.3
COCCN1CCn2c(nc3cc(NC(=O)c4cccs4)ccc32)C1	i	i	i	nt	i	nt	nt
CCCCN(CC)C(=O)c1cc2c(=O)[nH]c3ccc(C)cc3c2s1	i	i	i	i	i	nt	nt
Cc1cc(C)c(S(=O)(=O)NCc2ccncc2)c(C)c1	40.4	i	i	nt	i	34.6	i
O=C(Oc1ccc(/C=N/Nc2ccccc2)cc1)c1ccccc1	i	i	i	nt	i	nt	nt
